Source: PubChem
HT1080-NT tox – kills 2HG-producing HT-1080-NT fibrosarcoma cells. AID 686970. hit rate 1.6% among 360,000. HT-1080-NT fibrosarcoma viability, CellTiter-Glo ATP luminescence, 48 h. Potency, µM (series often up to 46.1 µM), without a hit: top-dose activity, negative = less viability, hits mostly cytotoxic;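 also: NT is the 2HG producing partner of a matched IDH1 knockdown line; 0% = DMSO-treated cells and -100% = media-only wells without cells; nearly all actives have a fitted effect of over 55% in size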
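Fibrosarcoma NT cells, 750 per well in 5% FBS RPMI, were exposed to compound for 48 hours. Viability: CellTiter-Glo luminescence.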
HT1080 IDH1KD tx – toxicity to HT-1080 IDH1 knockdown cells (counter line) | Potency, µM (doses to about 46.1 µM), for inactives: at the highest dose activity, negative = toxicity, hits mostly cytotoxic | hit rate 2% among 360,000 | AID 686971 | HT-1080 IDH1 knockdown viability, ATP luminescence, 48 h;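 also: 0% = DMSO wells and -100% = cell-free medium wells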
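IDH1KD HT-1080 cells, 750/well, RPMI + 5% FBS; compound pinned after 2 h settling; 48 h, 37 °C; CellTiter-Glo luminescence; % activity normalised to DMSO and no-cell wells; curves fitted, classed by r2 and efficacy.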
TGFb SMAD3 inh – TGF-b pathway inhibition. Potency, µM (titrated, usually from 46.1 µM), for the others: at the top dose activity, negative = inhibition, most hits filed as inhibitors. AID 588855. hit rate 1.2% among 410,000. HepG2 CAGA-GFP TGF-b/SMAD3 reporter, GFP fluorescence, 18 h; TGF-beta stimulated, 500 pg/mL final; also: % is scaled to controls: 0 for no effect and ±100 for the full control effect; nearly all actives have a fitted effect of over 65% in size
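Smad-responsive CAGA-GFP expression was quantified in HEPG2 cells exposed to compounds and 500 pg/mL final TGF-beta for 18 h at 37 degrees C; unstimulated wells defined full inhibition.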
HepG2 viability – kills HepG2 cells in TGF-b inhibitor counter-screen; hit rate 0.76% among 410,000; HepG2 CAGA-GFP viability, ATP luminescence, 18 h; Potency, µM (doses to about 46.1 µM), for inactives: at the top dose activity change, negative = cytotoxicity, usual class: cytotoxic
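HepG2 CAGA-GFP cells (1000/well, DMEM with 1% FBS) received compound, then TGF-beta at 500 pg/mL final, and were incubated 18 hours at 37 degrees C. Viability was read by CellTiter-Glo luminescence. Media-only wells were set as complete cell-killing and DMSO as no toxicity.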
ATXN2 expr inh – ATXN2 expression inhibition; hit rate 0.72% among 360,000; Potency, µM (highest dose often 57 µM), for the others: at the top dose activity change, negative = inhibition, most hits filed as inhibitors; HEK-293 ATXN2-luciferase reporter, luminescence, 24 h; also: % is scaled to controls: 0 for no effect and ±100 for the full control effect; nearly all actives have a fitted effect of over 55% in size
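qHTS (up to 57 uM final) was run with 24 h compound exposure of reporter cells at 37 °C. Each well was multiplexed: SteadyGlo luminescence measured ATXN2-luciferase expression after a fluorogenic Gly-Phe-AFC viability readout (25 uM final).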
ATXN viability – cell viability loss in ATXN counter-screen. Potency, µM (top dose mostly 56.7 µM), usual class: cytotoxic. S2 cells (HEK-293 line with an ATXN2-luciferase reporter) viability, CellTiter-Fluor protease fluorescence, 24 h. hit rate 0.49% among 400,000. AID 651635; also: nearly all actives have a fitted effect of over 40% in size
* marks the source's active call; other numbers are inactive results; [ ] = another dose, or the depositor's remark. Rows were chosen to be rich in hits. Some 3.9% of all compounds tested hit in one or more screens of this group. Calls follow the shape of the dose curve; as a rule, active = well fitted curve in the direction sought with a large enough effect; inconclusive = small, poorly fitted or top-dose-only effect, or another doubt; inactive = no such curve, though single readings can be large; an effect the other way counts as inactive or inconclusive. Potency is read from the fitted curve at half-maximal effect.

`CC1(C)CC(=O)C2=C(C1)c1c(ccc3ncccc13)NC2c1cccs1` (stereo not given) gave HT1080-NT tox 3.3µM*, HT1080 IDH1KD tx 4.1µM*, TGFb SMAD3 inh -19%, HepG2 viability 2%, ATXN2 expr inh 5% and ATXN viability inconclusive.
For CCN(CC)c1ccc(-c2nc(-c3ccccc3C)no2)cc1[N+](=O)[O-] the results were TGFb SMAD3 inh -16%, HepG2 viability 4%, ATXN2 expr inh 2% and ATXN viability inactive.
CCCN1C(=O)c2[nH]nc(-c3cc(Cl)c(C)cc3O)c2C1c1ccc(O)c(OC)c1 (stereo not given) was read as HT1080-NT tox inconclusive, HT1080 IDH1KD tx 16µM*, TGFb SMAD3 inh inconclusive, HepG2 viability 3%, ATXN2 expr inh 14% and ATXN viability inactive.
For Cn1c(=O)n(C)c2cc(CNCc3ccc(C(=O)O)cc3)ccc21 the results were TGFb SMAD3 inh 15%, HepG2 viability -32%, ATXN2 expr inh 5% and ATXN viability inactive.
For Cc1cccc2c1c1ccc3c(c1n2C)C(=O)C=CC3=O the results were HT1080-NT tox 0%, HT1080 IDH1KD tx 4%, TGFb SMAD3 inh 16µM*, HepG2 viability -37% and ATXN viability inactive.
Screening C[C@@H]1CN(Cc2ccc3c(c2)CN(C(=O)CCc2nc4ccc(F)cc4[nH]2)CCO3)C[C@H](C)O1 returned ATXN viability inactive.
CCCCNC(=O)C1(C)CCCCN1Cc1ccccc1-c1ccccc1 (stereo not given) was read as HT1080-NT tox inconclusive, HT1080 IDH1KD tx inconclusive, TGFb SMAD3 inh inconclusive, HepG2 viability 20µM*, ATXN2 expr inh inconclusive and ATXN viability inactive.
Screening CCC(=O)c1ccc2c(c1)N(CCCN(C)C)c1ccccc1S2 returned HT1080-NT tox 23µM*, HT1080 IDH1KD tx 23µM*, TGFb SMAD3 inh inconclusive, HepG2 viability 16µM*, ATXN2 expr inh inconclusive and ATXN viability inconclusive.
CCN(CC)CC(=O)Nc1ccc2c(c1)N(C(=O)CN(CC)CC)c1ccccc1CC2 was read as HT1080-NT tox inconclusive, HT1080 IDH1KD tx inconclusive, TGFb SMAD3 inh 3%, HepG2 viability -35%, ATXN2 expr inh -15% and ATXN viability inconclusive.
For Cc1cc(NC(=O)c2cccs2)cc(-c2nc3cc(Cl)ccc3o2)c1O the results were TGFb SMAD3 inh 18%, HepG2 viability -3%, ATXN2 expr inh 1% and ATXN viability inactive.
